Test [1] has as its target Tumor necrosis factor receptor superfamily member 10B (Homo sapiens) (UniProt O14763). The experiment in a line: caspase-8 TRAIL sensitization, hit retest, confirmation, cell-based, NB7+caspase-8, with/without TRAIL, luminescence panel (AID 651596). The conditions noted are these: NB7 neuroblastoma + caspase-8, TRAIL sensitization, luminescence viability, with TRAIL, mean of runs, at 10 µM, stronger effect = higher value.

Experiment in test [2]: as above
The conditions noted are these: NB7 neuroblastoma + caspase-8, without TRAIL, luminescence viability, without TRAIL, mean of runs, at 10 µM.

Test [3] deals with Tumor necrosis factor receptor superfamily member 10B (Homo sapiens) (UniProt O14763). The experiment in a line: TRAIL sensitizers in caspase-8 expressing neuroblastoma cells, dose response, NB7 cells plus caspase-8, luminescence, panel (AID 652002). The note with it: NB7 neuroblastoma +caspase-8, TRAIL sensitization, luminescence viability, NB7+Caspase-8, with TRAIL, run 1; at 12.5 µM (top of the series).
Sequence of Tumor necrosis factor receptor superfamily member 10B (Homo sapiens) (O14763 whole entry, looked up): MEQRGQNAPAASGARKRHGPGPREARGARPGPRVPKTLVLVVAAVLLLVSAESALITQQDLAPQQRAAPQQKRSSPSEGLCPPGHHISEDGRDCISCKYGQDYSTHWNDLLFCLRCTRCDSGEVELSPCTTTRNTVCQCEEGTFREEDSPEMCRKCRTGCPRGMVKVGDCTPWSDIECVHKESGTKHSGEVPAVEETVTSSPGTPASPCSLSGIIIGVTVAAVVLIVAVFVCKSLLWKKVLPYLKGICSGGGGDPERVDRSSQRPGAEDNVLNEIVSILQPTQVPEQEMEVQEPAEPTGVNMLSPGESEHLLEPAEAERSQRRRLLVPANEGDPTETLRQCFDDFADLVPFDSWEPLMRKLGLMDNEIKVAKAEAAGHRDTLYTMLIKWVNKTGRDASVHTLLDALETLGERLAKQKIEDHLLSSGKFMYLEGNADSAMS

For test [4] the target is unchanged. Described as above. The note with it: NB7 neuroblastoma +caspase-8, TRAIL sensitization, luminescence viability, NB7+Caspase-8, with TRAIL, run 2; at 12.5 µM (top of the series).
Experiment in test [5]: as above
The note with it: NB7 neuroblastoma +caspase-8, no TRAIL, compound-alone cytotoxicity counter-screen, luminescence viability, NB7+Caspase-8, run 1; at 12.5 µM (top of the series) unless noted.

Experiment in test [6]: as above
The conditions noted are these: NB7 neuroblastoma +caspase-8, no TRAIL, compound-alone cytotoxicity counter-screen, luminescence viability, NB7+Caspase-8, run 2; at 12.5 µM (top of the series) unless noted.

Experimental findings from PubChem BioAssay are described below.

As to `CN(C)CCCN(C(=O)c1ccc(S(=O)(=O)N2CCCc3ccccc32)cc1)c1nc2ccc(F)cc2s1`, the activity in test [1] was 55.7%; in test [2] it was 52.9%. The activity, % sensitization in test [3] is -21.5%; in test [4], 18.8%; in test [5], -8.84%; in test [6] it was 17.9%.
`COc1cccc(N/C=C/C(=O)c2ccc(Cl)cc2)c1`: the activity is 58% in test [1] and 50% in test [2]. In addition, the activity, % sensitization in test [3] stood at 32%; in test [4], 38.3%; in test [5] it was 28.1%; in test [6], 40.5%.
As to `O=C1c2ccc3c4c(ccc(c24)C(=O)N1c1cccc(O)c1)C(=O)N(c1cccc(O)c1)C3=O`, the activity was found to be 63.2% in test [1] and 53.8% in test [2]. Moreover, the activity, % sensitization worked out at 52.1% in test [3], 35.7% in test [4], 29.8% in test [5] and 21.3% in test [6].
Take `CCC(C)c1ccc(O)c(NC(=S)NC(=O)c2cccs2)c1` (centres undefined): the activity in test [1] stood at 56.5%; in test [2], 54.3%. The activity, % sensitization in test [3] is 40.5%; in test [4] it was 49.3%; in test [5] it was 56.2%; in test [6] it was 41.9%.
For the compound `CC1(C)N=C(N)N=C(N)N1c1ccc(Oc2ccc(Cl)cc2)c(Cl)c1`, the activity amounted to 57.3% in test [1] and 51% in test [2]. Besides, the activity, % sensitization in test [3] is 50.2%; in test [4], 62.6%; in test [5] it was 60.3%; in test [6] it was 68.3% [at 6.25 µM].
Turning to `CCOC(=O)C(=C1Nc2ccccc2N1)n1c(-c2cccnc2)nc2ccccc21`, the activity in test [1] came to 55.9%; in test [2], 52%. The activity, % sensitization in test [3] is 44.5%; in test [4] it was 36.8%; in test [5] it was -4.97%; in test [6], 41.7%.
Regarding `O=C(ONC1=NCCCCC1)c1ccc(Cl)cc1`, the activity in test [1] was 89.3%; in test [2] it was 47.2%. Also, the activity, % sensitization in test [3] came out at 16.1%; in test [4], 23.5%; in test [5], 7.61%; in test [6], 44.2%.
For `Cc1ccn2cc(C(=O)Nc3ccc4c(c3)OCCO4)nc2c1`, the activity in test [1] turned out to be 58.2%; in test [2], 50.8%. Besides, the activity, % sensitization in test [3] was 38.4%; in test [4], 40.7%; in test [5], 47.9%; in test [6], 50.7%.
As to `O=C(NCC1CCCO1)c1ccc2c3n(nc2c1)-c1ccccc1CO3` (centres undefined), the activity in test [1] amounted to 52.9%; in test [2], 54.6%. The activity, % sensitization in test [3] came to 29.1%; in test [4] it was 41.5%; in test [5], 21%; in test [6], 11.7%.
For the compound `CCOC(=O)c1cnc2c(-c3ccccc3)cnn2c1N`, the activity in test [1] came to 62.2%; in test [2] it was 54.7%. In addition, the activity, % sensitization in test [3] came to 38.5%; in test [4], 22.1%; in test [5] it was 13.3%; in test [6], 5.35%.
As to `Cc1ccnc(NC(=O)Nc2ccc3c(c2)OCO3)c1`, the activity in test [1] worked out at 51%; in test [2], 41%. Further, the activity, % sensitization in test [3] was 40.8%; in test [4] it was 17%; in test [5], 0.866%; in test [6], -33.8%.
For `O=C(Oc1c(CN2CCOCC2)cc(Cl)c2cccnc12)c1cccs1`, the activity was 53.1% in test [1] and 53.5% in test [2]. In addition, the activity, % sensitization in test [3] was 24.4%; in test [4], 44.5%; in test [5] it was 8.65%; in test [6] it was -4.1%.
Turning to `O=C1c2ccc(Cl)cc2S(=O)(=O)c2cccc(C(=O)N3CCC(Cc4ccccc4)CC3)c21`, the activity in test [1] stood at 70.8%; in test [2], 26.7%. In addition, the activity, % sensitization in test [3] is -6.25%; in test [4] it was 3.7%; in test [5] it was -20.1%; in test [6] it was -5.15%.
In the case of `C(=C\c1ccco1)/c1nc2ccccc2[nH]1`, the activity in test [1] amounted to 57.9%; in test [2], 31.6%. For the same compound, the activity, % sensitization in test [3] is -0.105%; in test [4], 5.08%; in test [5], -6.68%; in test [6] it was -0.982%.
Turning to `Cc1ccc(NC(=O)c2cc3ccccc3o2)nc1`, the values for the activity in test [1] and in test [2] were 58.9% and 49.5%, respectively. Besides, the activity, % sensitization in test [3] turned out to be 32.6%; in test [4] it was 41.2%; in test [5], 43%; in test [6] it was 41.7%.
With `COc1cccc(C(=O)Nc2ccc(C3CC3(Cl)Cl)cc2)c1` (centres undefined), the activity in test [1] was 47%; in test [2], 46.5%. For the same compound, the activity, % sensitization stood at 12.6% in test [3], 30.2% in test [4], 5.52% in test [5] and 21.8% in test [6].
Regarding `CCSc1ccc(-c2ccc(C)cc2)nn1`, the activity in test [1] amounted to 59.6%; in test [2] it was 51.1%. Also, the activity, % sensitization in test [3] was 47.8%; in test [4] it was 52.9%; in test [5] it was 5.62%; in test [6] it was 35.8%.
As for `Cc1ccc2c(c1)C(=NC1CCCCC1)c1cc3ccccc3nc1-2`, the activity was found to be 62.8% in test [1] and 51.2% in test [2]. The activity, % sensitization in test [3] was -15%; in test [4], -9.21%; in test [5] it was 10.4%; in test [6] it was -8.89%.
Consider `c1ccc(-c2cnc(-c3ccccn3)nn2)cc1`, for which the activity in test [1] turned out to be 61.4%; in test [2], 53.5%. The activity, % sensitization worked out at 26.5% in test [3], 46.5% in test [4], 52.7% in test [5] and 36.1% in test [6].
For `O=C(NC(=O)c1ccccc1)Nc1ccccc1`, the activity is 54.2% in test [1] and 49.9% in test [2]. For the same compound, the activity, % sensitization in test [3] is 28.7%; in test [4], 6.32%; in test [5], 7.63%; in test [6], -8.56%.
As to `CCOC(=O)c1ccc(N/C=C/C(=O)c2ccco2)cc1`, the activity was 52.7% in test [1] and 46.1% in test [2]. For the same compound, the activity, % sensitization in test [3] amounted to 24.1%; in test [4], 9.37%; in test [5], 0.326%; in test [6], 6.5%.
As to `CSc1ccc(/C=C/c2ccc3cccc(O)c3n2)cc1`, the activity was found to be 48.5% in test [1] and 53.9% in test [2]. The activity, % sensitization in test [3] came out at 31.9%; in test [4], 41.1%; in test [5], 23.2%; in test [6], 36.6%.
Consider `O/C(=C\c1ccc2ccccc2n1)c1ccc(O)cc1O`, for which the activity in test [1] came out at 62.3%; in test [2], 42.8%. Besides, the activity, % sensitization in test [3] turned out to be 31.9%; in test [4], 48.7%; in test [5], 1.18%; in test [6] it was 20.3%.
`Cc1cc2nc(-c3ccc(SCC(=O)Nc4nccs4)nc3)[nH]c2cc1C`: the activity was determined as 58% in test [1] and 46.6% in test [2]. Besides, the activity, % sensitization in test [3] is 5.16%; in test [4], 48.9%; in test [5], -17.8%; in test [6], 0.327%.
Take `COc1ccc(-c2nc(-c3ccc(NC(=O)c4ccncc4)cc3)no2)cc1OC`: the activity in test [1] is 70.5%; in test [2], 47.2%. Besides, the activity, % sensitization is -12.9% in test [3], -17.5% in test [4], 2.44% in test [5] and -14.5% in test [6].
Turning to `C#Cc1ccc(NC(=O)C2(C)CCN2C(=O)Cc2ccc(C(C)C)cc2)cc1` (centres undefined), the figures for the activity in test [1] and in test [2] were 79.1% and 49.2%, respectively. Further, the activity, % sensitization in test [3] came to 18.4%; in test [4], 11.5%; in test [5], 1.52%; in test [6], 54.8%.
For `O=C(Nc1cnc2ccccn2c1=O)c1ccc(Cl)cc1Cl`, the activity in test [1] came out at 56%; in test [2] it was 52.5%. Besides, the activity, % sensitization in test [3] was 15.5%; in test [4], 2.31%; in test [5], -7.49%; in test [6] it was -6.53%.
As for `Cc1cccc2nc(=S)n(C(=O)c3ccco3)n12`, the figures for the activity in test [1] and in test [2] were 54.6% and 44.5%, respectively. In addition, the activity, % sensitization was -5.2% in test [3], -6.02% in test [4], -1.17% in test [5] and -18.3% in test [6].
Regarding `O=C(Nc1ccc2[nH]ccc2c1)c1cccs1`, the activity stood at 64% in test [1] and 52.9% in test [2]. Moreover, the activity, % sensitization in test [3] was 48.2%; in test [4], 52.7%; in test [5] it was 46.5%; in test [6] it was 43.5%.
